Data: PubChem BioAssay (NCI)
Compounds without any hit were thinned out: in the full panel of roughly 83,000, 20% have a hit.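 Single-dose data. Exposure time 48 hours. Values below 10 considered active.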 A number with no mark means an inactive call. Active and inactive are the calls of the source.

system: ACHN renal; test: NCI-60 one-dose screen, 48 h (100 = growth as untreated, 0 = no growth, -100 = all killed); conditions: 10 µM unless noted

SMILES	growth
Nc1ccc(F)c(Cl)c1F	106%
COc1ccc(Br)c2c1C(=O)CC2	114%
Oc1cccnc1CN1CCCC1	105%
CC(C)(CC(=O)O)CC(=O)O	104%
CN=S(=O)(OCCCCCOS(=O)(=NC)c1ccc(C)cc1)c1ccc(C)cc1 (stereo unspecified)	77.2%
NC(CO)(CO)c1ccccc1	112%
CC1CC2C3CCC4=CC(=O)CCC4(C)C3CCC2(C)C1(O)C(=O)CO (stereo unspecified)	124%
CC(c1ccccc1)N1C(=O)CSC1=S (stereo unspecified)	50.7%
CN1CCN(C(=S)S)CC1	105%
Nc1ncnc(Nc2ccccc2)n1	113%
O=c1cc(C(F)(F)F)[nH]c(=S)[nH]1	108%
CCOC(=O)c1c(C)[nH]c(C)c1C=O	102%
CCOP(=O)(NC(c1ccccc1)c1ccccc1)OCC	103%
CC(C)(C)[Si](C)(C)OCC1OC(n2cnc3c(N)ncnc32)CC1OS(C)(=O)=O (stereo unspecified)	114%
Nc1nc(Cl)cc(Cl)n1	105%
C=C(C)COc1ccc(C(C)(C)C)cc1	105%
Nc1ccc2c(c1)Cc1cc(N)c(N)cc1-2	101%
Clc1ccc(C(SCc2ccccc2)SCc2ccccc2)cc1	101%
O=[N+]([O-])c1ccc(-c2nc(N(CCO)CCO)c3ccccc3n2)o1	-14.5% (active)

SMILES	growth
CCNC(=O)OCCc1c2ccccc2nc2ccccc12	94.1%
C=C(OC(C)=O)c1ccccc1	115%
O=C(OCc1ccccc1)n1nnc2ccccc21	108%
Cc1ccc2nc(N)nnc2c1	108%
CC(=O)NC(CCC(=O)c1ccccc1)C(=O)O (stereo unspecified)	108%
CCOC(=O)/C(C#N)=C\c1c[nH]c2ccccc12	85.1%
CCN(C(=O)Nc1ccccc1Cl)c1ccccc1	96.2%
Nc1cc2ccccc2c(O)c1O	9.52% (active)
NC(CSSCC(N)C(=O)O)C(=O)O (stereo unspecified)	-37.8% (active)
COc1cc(C(=O)N2CCN(c3ccccc3)CC2)c2ccccc2n1	60.6%
Cc1ccc(C)c(CCO)c1	107%
S=c1nc2[nH]c3ccccc3c2n[nH]1	97.2%
NCCCN1CCCC1=O	113%
Cc1c(Cl)cccc1N=C=S	99.3%
O=[n+]1ccn([O-])c2ccccc21	104%
Nc1ncnc2c1ncn2C1OC(CO)C2OC21 (stereo unspecified)	116%
CCOc1ccc2c(c1)c(C)cc(C)[n+]2CC	94.1%
Cc1ccc(S(N)(=O)=O)cc1Cl	107%
O=C1C=Cc2ccccc2/C1=C/c1[nH]c(=O)[nH]c1O	55.3%

system: CAKI-1 renal; test: as above; conditions: 10 µM unless noted

SMILES	growth
Nc1ccc(F)c(Cl)c1F	97.5%
COc1ccc(Br)c2c1C(=O)CC2	110%
Oc1cccnc1CN1CCCC1	97%
CC(C)(CC(=O)O)CC(=O)O	97.7%
CN=S(=O)(OCCCCCOS(=O)(=NC)c1ccc(C)cc1)c1ccc(C)cc1 (stereo unspecified)	74.6%
NC(CO)(CO)c1ccccc1	96.1%
CC1CC2C3CCC4=CC(=O)CCC4(C)C3CCC2(C)C1(O)C(=O)CO (stereo unspecified)	94.9%
CC(c1ccccc1)N1C(=O)CSC1=S (stereo unspecified)	61.1%
CN1CCN(C(=S)S)CC1	99.5%
Nc1ncnc(Nc2ccccc2)n1	92.7%
O=c1cc(C(F)(F)F)[nH]c(=S)[nH]1	88%
CCOC(=O)c1c(C)[nH]c(C)c1C=O	99.8%
CCOP(=O)(NC(c1ccccc1)c1ccccc1)OCC	93%
CC(C)(C)[Si](C)(C)OCC1OC(n2cnc3c(N)ncnc32)CC1OS(C)(=O)=O (stereo unspecified)	96.2%
Nc1nc(Cl)cc(Cl)n1	102%
C=C(C)COc1ccc(C(C)(C)C)cc1	96.2%
Nc1ccc2c(c1)Cc1cc(N)c(N)cc1-2	102%
Clc1ccc(C(SCc2ccccc2)SCc2ccccc2)cc1	85%
O=[N+]([O-])c1ccc(-c2nc(N(CCO)CCO)c3ccccc3n2)o1	-28.2% (active)

SMILES	growth
CCNC(=O)OCCc1c2ccccc2nc2ccccc12	121%
C=C(OC(C)=O)c1ccccc1	100%
O=C(OCc1ccccc1)n1nnc2ccccc21	93.1%
Cc1ccc2nc(N)nnc2c1	83.7%
CC(=O)NC(CCC(=O)c1ccccc1)C(=O)O (stereo unspecified)	102%
CCOC(=O)/C(C#N)=C\c1c[nH]c2ccccc12	30.8%
CCN(C(=O)Nc1ccccc1Cl)c1ccccc1	96.2%
Nc1cc2ccccc2c(O)c1O	84.5%
NC(CSSCC(N)C(=O)O)C(=O)O (stereo unspecified)	11.4%
COc1cc(C(=O)N2CCN(c3ccccc3)CC2)c2ccccc2n1	36.2%
Cc1ccc(C)c(CCO)c1	115%
S=c1nc2[nH]c3ccccc3c2n[nH]1	88.9%
NCCCN1CCCC1=O	109%
Cc1c(Cl)cccc1N=C=S	88.8%
O=[n+]1ccn([O-])c2ccccc21	96.2%
Nc1ncnc2c1ncn2C1OC(CO)C2OC21 (stereo unspecified)	106%
CCOc1ccc2c(c1)c(C)cc(C)[n+]2CC	86.2%
Cc1ccc(S(N)(=O)=O)cc1Cl	101%
O=C1C=Cc2ccccc2/C1=C/c1[nH]c(=O)[nH]c1O	68.7%
